Results on 40 molecules are retold here after PubChem BioAssay (NCI).

Compounds without any hit were thinned out: in the full panel of roughly 83,000, 20% have a hit.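 Testing used 96-well plates and a 48-hour single-concentration exposure. Example: -40 means 40% of the starting cells died.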 The source made the active and inactive calls. The calls were made as follows: active = growth percent below 10; inactive = the rest.

In this assay the test system is NCI-H322M lung. As to the kind of experiment: NCI-60 one-dose screen, 48 h (100 = growth as untreated, 0 = no growth, -100 = all killed). The note with it: 10 µM unless noted.
As to `Fc1ccc(COc2ccc(Nc3ncnc4sc5c(c34)CCCC5)cc2)cc1`, the growth is 86.9% (inactive).

As for `COc1cc(C2Cc3ncccc3-c3[nH]c(=O)c4cccnc4c32)cc(OC)c1OC` (stereo not given), the growth was 55.5% (inactive).

Turning to `O=C(c1ccc(Cl)cc1Cl)N1c2ccccc2Sc2ccccc21`, the growth was 85.2% (inactive).

For the molecule `O=C(N/N=C/c1ccc([N+](=O)[O-])cc1)c1ccc2nc(-c3ccc(Cl)cc3)[nH]c2c1`, the growth is 70.1% (inactive).

For `O=C(NCc1ccccc1O)c1cccc2ccccc12`, the growth was 95.9% (inactive).

In the case of `CC1=C(C(=O)n2c3ccccc3c3ccccc32)C(c2cccc([N+](=O)[O-])c2)C(C(=O)n2c3ccccc3c3ccccc32)=C(C)N1`, the growth is 98.4% (inactive).

For `COc1ccc(/C=C/C(=O)c2ccc(NC(=O)CSc3nnc(-c4cc(-c5ccccc5)nc5ccccc45)n3-c3ccccc3)cc2)cc1`, the growth was 99.6% (inactive).

On to `Cn1cc(-c2nc(-c3c[nH]c4ccncc34)cs2)c2cc(Br)ccc21`, for which the growth was -93.1% (active).

As for `C#Cc1cccc(Oc2ccc(NC(=O)CCl)cc2)c1`, the growth was 100% [8.25 µM] (inactive).

With `CC1(C)CC[C@]2(C(=O)N3CCOCC3)CC[C@]3(C)C(=CC[C@@H]4[C@@]5(C)C/C(=C/c6ccncc6)C(=O)C(C)(C)[C@@H]5CC[C@]43C)[C@@H]2C1`, the growth was 40.9% (inactive).

Regarding `CC(C)c1ccc(NC(=O)Nc2ccc(NC(=O)c3ccccc3N)cc2)cc1`, the growth is 55% (inactive).

Turning to `Cc1cc(C(=O)Nc2cc(Nc3ncccc3-c3ncnc4nc[nH]c34)ccc2F)cc(C(F)(F)F)c1`, the growth is 106% (inactive).

For the molecule `COc1cc2c3c(n(CCCCNCCCn4c5c(c6cc(OC)c(OC)cc6c4=O)C(=O)c4cc6c(cc4-5)OCO6)c(=O)c2cc1OC)-c1cc2c(cc1C3=O)OCO2`, the growth was 90.5% (inactive).

Take `CNC(=O)c1c(NC(=O)c2ccc(C(C)(C)C)cc2)sc2c(CN(C)C)c(O)ccc12`: the growth is 17.1% (inactive).

As for `CCCCn1sc(=O)n(Cc2ccc(CNC(=O)OCc3ccc4c(Cl)cc(Cl)c(O)c4n3)cc2)c1=O`, the growth was 61.5% (inactive).

As to `O=C1Nc2ccc(F)cc2/C1=N/c1nnc(Sc2ccccc2)s1`, the growth was 103% (inactive).

Take `N#Cc1c(N2CCOCC2)nc(=S)[nH]c1-c1ccccc1`: the growth was 76.4% (inactive).

For the molecule `O=C(CSc1nnc2sc(Nc3cccc(Cl)c3)nn12)c1ccc(F)cc1`, the growth was 91.5% (inactive).

With `C=C(CO)[C@@H]1CC[C@]2(COC3CCCCO3)CC[C@]3(C)[C@H](CC[C@@H]4[C@@]5(C)C=C(C=O)C(=O)C(C)(C)[C@@H]5CC[C@]43C)[C@@H]12` (stereo not given in full), the growth is -22.6% (active).

For the molecule `COc1ccc(-c2cc(C(=O)N3N=C(c4ccc(N)cc4)CC3c3ccccc3)c3ccccc3n2)cc1` (stereo not given), the growth was 47.1% (inactive).

As to `COc1ccc(-c2cc(-c3cc(OC)c(OC)c(OC)c3)c(C#N)c(=O)n2CCCCCC(=O)NO)cc1`, the growth is 95.7% (inactive).

As to `Cn1ccnc1C(=O)/C=C/c1ccc(C(=O)Nc2ccc(F)cc2)cc1`, the growth is 11% (inactive).

With `C=C1C(=O)O[C@H]2[C@H]1CC/C(COC(=O)NCCCCCCCCNC(=O)OC/C1=C/CC[C@@]3(C)O[C@H]3[C@H]3OC(=O)C(=C)[C@@H]3CC1)=C\CC[C@@]1(C)O[C@@H]21`, the growth is -26.4% (active).

Regarding `C/C(C=O)=C\c1ccc2c(c1)OCO2`, the growth was 135% (inactive).

For the molecule `COc1cccc(/C=C/C(=O)c2cc3c(N)c(C(=O)Nc4cccc(Cl)c4C)sc3nc2C)c1`, the growth is 7.75% (active).

Turning to `COC(=O)/C=C1/SC(=Nc2cccc(Cl)c2)N(CCc2c[nH]c3ccc(O)cc23)C1=O`, the growth was 98.6% (inactive).

In the case of `CCC/C(=N\NC(N)=O)C(OC)OC`, the growth is 109% (inactive).

As for `COc1ccc2cc(Cn3cc[n+](Cc4ccc5ccccc5c4)c3)ccc2c1`, the growth is 65.8% (inactive).

On to `Cn1c(=O)c2c(c3ccccc31)OC(N)=C(C#N)C21C(=O)c2ccccc2C1=O`, for which the growth was 91.5% (inactive).

For `CN1CCN(c2ccc3c(c2)nc(NNC(=O)c2cnccn2)c2cccn23)CC1`, the growth is 21.5% (inactive).

Consider `Cc1cc(C)c(-c2c(O)c(Br)c(-c3c(C)cc(C)c(Br)c3C)c(O)c2Br)c(C)c1Br`, for which the growth was 38.1% (inactive).

As to `CCN(CC)S(=O)(=O)c1ccc(S(=O)(=O)N2CCC[C@@H](C(=O)N3CCN(C(=O)OC(C)(C)C)CC3)C2)cc1`, the growth was 88.5% (inactive).

For `O=C1/C=C/[C@@H](O)[C@@H]2C[C@@H](O)C[C@H]2/C=C/CCC[C@H](CCOCc2ccccc2)O1`, the growth was 31% (inactive).

Take `COc1ccc(C2=Nc3c/c(=C\c4c(O)[nH]c5cc(Cl)ccc45)ccc3=N2)cc1`: the growth was 91.2% (inactive).

Consider `CCCCCCCCCCCCCCCCCCOc1ccccc1CC(=O)NCC[N+]1(C)CCOCC1`, for which the growth is 65.2% (inactive).

`Cc1ccc(-c2cc(C(=O)N3N=C(c4ccc(N)cc4)CC3c3ccc(Cl)cc3)c3ccccc3n2)cc1` (stereo not given): the growth is 48.3% (inactive).

`O=C(CN1C(=O)/C(=C/c2ccco2)SC1=S)NCCc1c[nH]c2ccc(F)cc12`: the growth was 102% (inactive).

In the case of `CCN(CC)CCN(CCN(CC)CC)c1ccccc1`, the growth was 103% (inactive).

Take `COc1cc(C(=O)C(=O)c2cc(OC)c(O)c(OC)c2)cc(OC)c1O`: the growth is 94.4% (inactive).

Turning to `O=C(/C=C/c1ccc(Br)cc1)c1ccc(-n2cc(CN3CCN(c4cc5c(cc4F)c(=O)c(C(=O)O)cn5C4CC4)CC3)nn2)cc1`, the growth is 87.1% (inactive).
